{
  "source": "PubChem BioAssay (NCATS)",
  "key": {"[1]": {"target": "Rap guanine nucleotide exchange factor 3 (Homo sapiens) (UniProt O95398)", "sequence (O95398 whole entry, looked up)": "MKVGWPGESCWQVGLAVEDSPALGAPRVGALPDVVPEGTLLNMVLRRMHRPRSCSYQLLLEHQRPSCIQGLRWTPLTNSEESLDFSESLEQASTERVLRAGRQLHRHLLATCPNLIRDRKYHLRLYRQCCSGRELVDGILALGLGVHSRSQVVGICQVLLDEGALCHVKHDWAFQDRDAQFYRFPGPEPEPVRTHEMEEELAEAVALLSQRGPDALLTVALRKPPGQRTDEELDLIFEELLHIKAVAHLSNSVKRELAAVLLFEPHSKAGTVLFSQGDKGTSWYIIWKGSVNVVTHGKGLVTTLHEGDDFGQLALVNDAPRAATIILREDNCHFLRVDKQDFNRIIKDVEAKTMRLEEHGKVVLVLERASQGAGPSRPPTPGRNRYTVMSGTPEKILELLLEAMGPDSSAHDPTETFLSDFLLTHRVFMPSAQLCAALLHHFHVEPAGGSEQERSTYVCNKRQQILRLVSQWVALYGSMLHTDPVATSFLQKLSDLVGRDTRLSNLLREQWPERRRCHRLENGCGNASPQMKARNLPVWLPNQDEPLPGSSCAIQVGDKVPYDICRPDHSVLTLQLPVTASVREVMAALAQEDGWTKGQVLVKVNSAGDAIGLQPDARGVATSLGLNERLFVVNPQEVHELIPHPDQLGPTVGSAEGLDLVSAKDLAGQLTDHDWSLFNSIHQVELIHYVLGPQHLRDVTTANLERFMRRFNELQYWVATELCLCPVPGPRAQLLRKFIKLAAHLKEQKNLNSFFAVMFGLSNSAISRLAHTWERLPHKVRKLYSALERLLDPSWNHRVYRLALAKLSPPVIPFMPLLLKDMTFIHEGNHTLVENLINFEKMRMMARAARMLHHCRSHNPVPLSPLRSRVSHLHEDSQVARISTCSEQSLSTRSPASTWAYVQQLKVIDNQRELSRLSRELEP", "assay": "Confirmatory qHTS for antagonist of cAMP-regulated guanine nucleotide exchange factor 3 (EPAC1) (AID 1645880); also: nearly all actives have a fitted effect of over 55% in size; also: potency is read from the fitted curve at half-maximal effect", "outline": "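Released BODIPY-GDP fluoresces less than Rap1-bound BODIPY-GDP; the signal is followed at 480/540 nm at 5-min intervals over 30 min, after 5 min at room temperature. Reactions contain 100 nM EPAC1, 250 nM RAP1B-BODIPY-GDP and 50 uM GDP; results are normalized to ATA and DMSO.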"}, "[2]": {"target": "Rap guanine nucleotide exchange factor 3 (Homo sapiens) (UniProt O95398)", "assay": "Confirmatory qHTS for agonist of cAMP-regulated guanine nucleotide exchange factor 3 (EPAC1) (AID 1645881);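 also: EPAC1 catalysed release of BODIPY-GDP from Rap1B seen as fluorescence loss; nearly all actives have a fitted effect of over 75% in size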"}, "[3]": {"target": "Rap guanine nucleotide exchange factor 4 (Homo sapiens) (UniProt Q8WZA2)", "sequence (Q8WZA2 whole entry, looked up)": "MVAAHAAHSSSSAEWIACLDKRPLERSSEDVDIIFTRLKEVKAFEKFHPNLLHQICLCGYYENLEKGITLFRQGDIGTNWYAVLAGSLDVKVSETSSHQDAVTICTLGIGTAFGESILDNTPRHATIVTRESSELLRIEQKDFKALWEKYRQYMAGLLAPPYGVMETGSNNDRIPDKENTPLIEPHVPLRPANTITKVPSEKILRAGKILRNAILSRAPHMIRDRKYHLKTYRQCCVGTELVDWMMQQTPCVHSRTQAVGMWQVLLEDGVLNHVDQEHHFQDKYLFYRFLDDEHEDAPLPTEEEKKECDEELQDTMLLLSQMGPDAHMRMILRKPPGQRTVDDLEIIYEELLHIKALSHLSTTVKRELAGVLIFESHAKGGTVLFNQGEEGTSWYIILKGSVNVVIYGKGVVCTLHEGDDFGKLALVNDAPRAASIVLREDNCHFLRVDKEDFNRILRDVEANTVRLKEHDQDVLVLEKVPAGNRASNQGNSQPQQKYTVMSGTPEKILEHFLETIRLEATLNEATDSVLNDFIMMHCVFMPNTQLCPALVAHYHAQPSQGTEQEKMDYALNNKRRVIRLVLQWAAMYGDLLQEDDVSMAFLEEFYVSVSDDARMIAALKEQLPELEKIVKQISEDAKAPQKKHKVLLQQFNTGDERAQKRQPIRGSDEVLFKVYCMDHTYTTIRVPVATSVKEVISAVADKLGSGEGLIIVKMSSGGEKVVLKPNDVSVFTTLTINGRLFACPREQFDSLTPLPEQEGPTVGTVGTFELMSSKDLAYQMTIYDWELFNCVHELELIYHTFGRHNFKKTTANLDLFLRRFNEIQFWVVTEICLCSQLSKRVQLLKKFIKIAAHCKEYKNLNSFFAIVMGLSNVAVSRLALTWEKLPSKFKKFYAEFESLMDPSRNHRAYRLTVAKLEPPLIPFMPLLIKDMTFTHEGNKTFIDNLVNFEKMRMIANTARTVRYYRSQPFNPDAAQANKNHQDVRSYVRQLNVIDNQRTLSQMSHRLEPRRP", "assay": "Confirmatory qHTS for agonist of cAMP-regulated guanine nucleotide exchange factor 4 (EPAC2) (AID 1645884);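 also: nucleotide exchange releases bodipy-GDP from Rap1 and this lowers its fluorescence; nearly all actives have a fitted effect of over 65% in size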"}, "[4]": {"target": "Rap guanine nucleotide exchange factor 4 (Homo sapiens) (UniProt Q8WZA2)", "assay": "Confirmatory qHTS for antagonist of cAMP-regulated guanine nucleotide exchange factor 4 (EPAC2) (AID 1645885); also: nearly all actives have a fitted effect of over 25% in size; also: potency is read from the fitted curve at half-maximal effect"}, "[5]": {"target": "Rap guanine nucleotide exchange factor 3 (Homo sapiens) (UniProt O95398)", "assay": "Counterscreen qHTS for antagonist of cAMP-regulated guanine nucleotide exchange factor 3 (EPAC1) (AID 1645888)", "outline": "(§1)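 Measured: fluorescence of BODIPY-GDP bound to Rap1B, which falls as exchange proceeds. Conditions include 50 uM competing GDP, 5 and 30 min reads, and a later cAMP challenge for antagonist detection.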"}, "[6]": {"target": "Rap guanine nucleotide exchange factor 3 (Homo sapiens) (UniProt O95398)", "assay": "Counterscreen qHTS for agonist of cAMP-regulated guanine nucleotide exchange factor 3 (EPAC1) (AID 1645889)", "outline": "as §1"}},
  "note": "Inconclusive results are not listed. A call without a number means that no potency is given here. Values without a mark were called inactive. Calls of active or inactive are those of the source. Calls follow the shape of the dose curve; as a rule, active = well fitted curve in the direction sought with a large enough effect; inconclusive = small, poorly fitted or top-dose-only effect, or another doubt; inactive = no such curve, though single readings can be large; an effect the other way counts as inactive or inconclusive.",
  "data": [
    {"smiles": "CCCCOC(=O)CSc1nnc(-c2ccc(Cl)cc2Cl)o1", "values": [
      {"measurement": "Potency", "setting": "[1]", "value": "inactive"},
      {"measurement": "Potency", "setting": "[2]", "value": "inactive"},
      {"measurement": "activation", "setting": "[3]", "value": "5.42% [at 17.1 µM, percent relative to cAMP agonist control]"},
      {"measurement": "Potency", "setting": "[4]", "value": "inactive"},
      {"measurement": "activity change, negative = inhibition", "setting": "[5]", "value": "-4.49% [at 30.8 µM]"},
      {"measurement": "activation", "setting": "[6]", "value": "14.1% [at 30.8 µM]"}
    ]},
    {"smiles": "CCCCNC(=O)c1ccc2nc(-c3ccco3)c(-c3ccco3)nc2c1", "values": [
      {"measurement": "Potency", "setting": "[1]", "value": "7.94 µM (active)"},
      {"measurement": "Potency", "setting": "[2]", "value": "inactive"},
      {"measurement": "activation", "setting": "[3]", "value": "3.07% [at 17.1 µM, percent relative to cAMP agonist control]"},
      {"measurement": "Potency", "setting": "[4]", "value": "inactive"},
      {"measurement": "activity change, negative = inhibition", "setting": "[5]", "value": "-2.83% [at 30.8 µM]"},
      {"measurement": "activation", "setting": "[6]", "value": "11.8% [at 30.8 µM]"}
    ]},
    {"smiles": "CCCCC(=O)N(c1ccc(C(=O)O)cc1)c1nc(-c2ccc(Cl)cc2)c(CC)s1", "values": [
      {"measurement": "Potency", "setting": "[1]", "value": "50.1 µM (active)"},
      {"measurement": "Potency", "setting": "[2]", "value": "inactive"},
      {"measurement": "activation", "setting": "[3]", "value": "5.89% [at 17.1 µM, percent relative to cAMP agonist control]"},
      {"measurement": "Potency", "setting": "[4]", "value": "inactive"},
      {"measurement": "activity change, negative = inhibition", "setting": "[5]", "value": "-5.84% [at 30.8 µM]"},
      {"measurement": "activation", "setting": "[6]", "value": "19.6% [at 30.8 µM]"}
    ]},
    {"smiles": "O=C(CCCc1ccccc1)NCc1cn2ccsc2n1", "values": [
      {"measurement": "Potency", "setting": "[1]", "value": "inactive"},
      {"measurement": "Potency", "setting": "[2]", "value": "inactive"},
      {"measurement": "Potency", "setting": "[3]", "value": "inactive"},
      {"measurement": "Potency", "setting": "[4]", "value": "inactive"},
      {"measurement": "Potency", "setting": "[5]", "value": "inactive"},
      {"measurement": "Potency", "setting": "[6]", "value": "inactive"}
    ]},
    {"smiles": "CCC/C(=C1/c2ccccc2C(=O)N1c1ccccc1)c1cnc(OC)nc1", "values": [
      {"measurement": "Potency", "setting": "[1]", "value": "inactive"},
      {"measurement": "Potency", "setting": "[2]", "value": "inactive"},
      {"measurement": "Potency", "setting": "[3]", "value": "inactive"},
      {"measurement": "Potency", "setting": "[4]", "value": "37.9 µM (active)"},
      {"measurement": "Potency", "setting": "[5]", "value": "inactive"},
      {"measurement": "Potency", "setting": "[6]", "value": "inactive"}
    ]},
    {"smiles": "COc1cc(-c2c(CCO)sc3ccccc23)cc(OC)c1OC", "values": [
      {"measurement": "Potency", "setting": "[1]", "value": "inactive"},
      {"measurement": "Potency", "setting": "[2]", "value": "inactive"},
      {"measurement": "activation", "setting": "[3]", "value": "1.4% [at 17.1 µM, percent relative to cAMP agonist control]"},
      {"measurement": "Potency", "setting": "[4]", "value": "inactive"},
      {"measurement": "activity change, negative = inhibition", "setting": "[5]", "value": "-51.2% [at 30.8 µM]"},
      {"measurement": "activation", "setting": "[6]", "value": "8.02% [at 30.8 µM]"}
    ]},
    {"smiles": "CN(Cc1ccccc1F)c1nc(-c2cccs2)nc2ccccc12", "values": [
      {"measurement": "Potency", "setting": "[1]", "value": "inactive"},
      {"measurement": "Potency", "setting": "[2]", "value": "inactive"},
      {"measurement": "activation", "setting": "[3]", "value": "0% [at 17.1 µM, percent relative to cAMP agonist control]"},
      {"measurement": "Potency", "setting": "[4]", "value": "inactive"},
      {"measurement": "activity change, negative = inhibition", "setting": "[5]", "value": "-18.6% [at 30.8 µM]"},
      {"measurement": "activation", "setting": "[6]", "value": "4.35% [at 30.8 µM]"}
    ]},
    {"smiles": "CN1C(=O)C2(C(C#N)=C(N)N(c3cc(Cl)cc(Cl)c3)C3=C2C(=O)CC(C)(C)C3)c2ccccc21", "note": "(configuration not stated)", "values": [
      {"measurement": "Potency", "setting": "[1]", "value": "inactive"},
      {"measurement": "Potency", "setting": "[2]", "value": "inactive"},
      {"measurement": "Potency", "setting": "[3]", "value": "inactive"},
      {"measurement": "Potency", "setting": "[4]", "value": "inactive"},
      {"measurement": "Potency", "setting": "[5]", "value": "inactive"},
      {"measurement": "Potency", "setting": "[6]", "value": "inactive"}
    ]},
    {"smiles": "CCCCn1c(N)c(N(CC(C)C)C(=O)C2CCN(S(=O)(=O)c3ccc(C)c(C)c3)CC2)c(=O)[nH]c1=O", "values": [
      {"measurement": "Potency", "setting": "[1]", "value": "inactive"},
      {"measurement": "Potency", "setting": "[2]", "value": "inactive"},
      {"measurement": "Potency", "setting": "[3]", "value": "inactive"},
      {"measurement": "Potency", "setting": "[4]", "value": "inactive"},
      {"measurement": "Potency", "setting": "[5]", "value": "inactive"},
      {"measurement": "Potency", "setting": "[6]", "value": "inactive"}
    ]},
    {"smiles": "COc1cn(CC(=O)Nc2cccc(C)c2C)c(CN2CCCCC2)cc1=O", "values": [
      {"measurement": "Potency", "setting": "[1]", "value": "inactive"},
      {"measurement": "Potency", "setting": "[2]", "value": "inactive"},
      {"measurement": "Potency", "setting": "[3]", "value": "inactive"},
      {"measurement": "Potency", "setting": "[4]", "value": "inactive"},
      {"measurement": "Potency", "setting": "[5]", "value": "inactive"},
      {"measurement": "Potency", "setting": "[6]", "value": "inactive"}
    ]},
    {"smiles": "Cc1cccc(CN2[C@@H](CC(C)C)COCCS2(=O)=O)c1", "values": [
      {"measurement": "Potency", "setting": "[1]", "value": "inactive"},
      {"measurement": "Potency", "setting": "[2]", "value": "inactive"},
      {"measurement": "Potency", "setting": "[3]", "value": "inactive"},
      {"measurement": "Potency", "setting": "[4]", "value": "inactive"},
      {"measurement": "Potency", "setting": "[5]", "value": "inactive"},
      {"measurement": "Potency", "setting": "[6]", "value": "inactive"}
    ]},
    {"smiles": "Cc1ccc(CNS(=O)(=O)c2ccc(-n3cnnn3)c(C)c2)cc1", "values": [
      {"measurement": "Potency", "setting": "[1]", "value": "inactive"},
      {"measurement": "Potency", "setting": "[2]", "value": "inactive"},
      {"measurement": "activation", "setting": "[3]", "value": "4.56% [at 17.1 µM, percent relative to cAMP agonist control]"},
      {"measurement": "Potency", "setting": "[4]", "value": "inactive"},
      {"measurement": "activity change, negative = inhibition", "setting": "[5]", "value": "3.48% [at 30.8 µM]"},
      {"measurement": "activation", "setting": "[6]", "value": "5.31% [at 30.8 µM]"}
    ]},
    {"smiles": "Cc1ccc(/C=C/C(=O)Nc2ccc(S(=O)(=O)Nc3cc(C)nc(C)n3)cc2)cc1", "values": [
      {"measurement": "Potency", "setting": "[1]", "value": "inactive"},
      {"measurement": "Potency", "setting": "[2]", "value": "inactive"},
      {"measurement": "Potency", "setting": "[3]", "value": "inactive"},
      {"measurement": "Potency", "setting": "[4]", "value": "inactive"},
      {"measurement": "Potency", "setting": "[5]", "value": "inactive"},
      {"measurement": "Potency", "setting": "[6]", "value": "inactive"}
    ]},
    {"smiles": "COc1ccccc1Cn1c(=O)oc2ccc(C)cc21", "values": [
      {"measurement": "Potency", "setting": "[1]", "value": "inactive"},
      {"measurement": "Potency", "setting": "[2]", "value": "inactive"},
      {"measurement": "Potency", "setting": "[3]", "value": "inactive"},
      {"measurement": "Potency", "setting": "[4]", "value": "inactive"},
      {"measurement": "Potency", "setting": "[5]", "value": "inactive"},
      {"measurement": "Potency", "setting": "[6]", "value": "inactive"}
    ]},
    {"smiles": "COc1cc(/C=C2\\SC(=O)NC2=O)ccc1Oc1ccc([N+](=O)[O-])cc1[N+](=O)[O-]", "values": [
      {"measurement": "Potency", "setting": "[1]", "value": "42.6 µM (active)"},
      {"measurement": "Potency", "setting": "[2]", "value": "inactive"},
      {"measurement": "Potency", "setting": "[3]", "value": "inactive"},
      {"measurement": "Potency", "setting": "[4]", "value": "inactive"},
      {"measurement": "Potency", "setting": "[5]", "value": "inactive"},
      {"measurement": "Potency", "setting": "[6]", "value": "inactive"}
    ]},
    {"smiles": "O=C1CC(c2ccccc2C(F)(F)F)c2c(c3ccccc3[nH]c2=O)O1", "note": "(configuration not stated)", "values": [
      {"measurement": "Potency", "setting": "[1]", "value": "inactive"},
      {"measurement": "Potency", "setting": "[2]", "value": "inactive"},
      {"measurement": "Potency", "setting": "[3]", "value": "inactive"},
      {"measurement": "Potency", "setting": "[4]", "value": "inactive"},
      {"measurement": "Potency", "setting": "[5]", "value": "inactive"},
      {"measurement": "Potency", "setting": "[6]", "value": "inactive"}
    ]},
    {"smiles": "CCCS(=O)(=O)N1CCC(C(=O)NCCN2CCCC2)CC1", "values": [
      {"measurement": "Potency", "setting": "[1]", "value": "inactive"},
      {"measurement": "Potency", "setting": "[2]", "value": "inactive"},
      {"measurement": "activation", "setting": "[3]", "value": "10.1% [at 17.1 µM, percent relative to cAMP agonist control]"},
      {"measurement": "Potency", "setting": "[4]", "value": "inactive"},
      {"measurement": "activity change, negative = inhibition", "setting": "[5]", "value": "-10.8% [at 30.8 µM]"},
      {"measurement": "activation", "setting": "[6]", "value": "25.6% [at 30.8 µM]"}
    ]}
  ]
}
